system: Madurella mycetomatis MM55; experiment: percent growth relative to solvent control; higher = less inhibition, active = 20 or less; conditions: 100 µM; 7 days

Row | SMILES | percent growth
1 | O=C(NCc1ccoc1)N1CCN(Cc2ccc3c(c2)OCO3)CC1 | 92.5% (inactive)
2 | CC(C)C(NC(=O)Cc1cccc2ccccc12)C(=O)Nc1cccc(C#N)c1 (stereo not drawn) | 121% (inactive)
3 | CC(C)n1ncc2c(C(=O)NCC(c3cccs3)N3CCOCC3)cc(-c3ccccc3)nc21 (stereo not drawn) | 76% (inactive)
4 | CS(=O)(=O)c1cccc(-c2cnc3[nH]cc(-c4ccc(CCC(=O)O)cc4)c3c2)c1 | 95.9% (inactive)
5 | CC(C)c1ncc(-c2ccncc2)c([C@H]2CC[C@H](CNC(=O)c3cccnc3)CC2)n1 | 114% (inactive)
6 | COc1ccc2nc(C)cc(OCC(=O)Nc3ccccc3OC)c2c1 | 72.5% (inactive)
7 | COc1cccn2c(C(=O)N3CCCCC3)c(C(F)(F)F)nc12 | 85.7% (inactive)
8 | COc1ccc(N(CCc2cccc(C)n2)C(=O)C2CCCCC2)cc1 | 28% (inactive)
9 | Clc1ccc(CCNc2cc(-c3ccccc3)nc3ncnn23)cc1 | 108% (inactive)
10 | NCCC(O)C(=O)N[C@@H]1C[C@H](N)[C@@H](OC2O[C@H](CN)[C@@H](O)[C@H](O)[C@H]2O)[C@H](O)C1OC1O[C@H](CO)[C@@H](O)[C@H](N)[C@H]1O (stereo partly drawn) | 102% (inactive)
11 | CS(=O)(=O)Cc1nc2ccccc2oc1=O | 87.9% (inactive)
12 | CS(=O)(=O)N1CCC(Cn2nc(Cc3cccc4ccccc34)c3c(N)ncnc32)CC1 | 92.8% (inactive)
13 | CC(C)C(C(=O)Nc1ccc(S(=O)(=O)N(C)C)cc1)c1ccc(Cl)cc1 (stereo not drawn) | 121% (inactive)
14 | Cc1cc(OCC(=O)Nc2ccc(C(C)C)cc2)n(C)c(=O)c1C#N | 96% (inactive)
15 | NC(=O)c1cc(-c2ccsc2)ccc1OCCOc1ccccc1 | 103% (inactive)
16 | O=C(NC1=NCCS1)c1sc2cc(F)ccc2c1Cl | 107% (inactive)
17 | COC(=O)c1c(NC(=O)c2c(F)c(F)c(F)c(F)c2F)sc2c1CCCCC2 | 85.5% (inactive)
18 | CC(C(=O)N1CCCC1)N1CCN(S(=O)(=O)c2ccc(C(C)(C)C)cc2)CC1 (stereo not drawn) | 89.9% (inactive)
19 | CN1CCN(S(=O)(=O)c2ccc(-c3ccc4c(Nc5ccc6nn[nH]c6c5)ccnc4c3)cc2)CC1 | 151% (inactive)

Row | SMILES | percent growth
20 | CCCn1c(CNc2ccccc2O)nc2ccccc21 | 91.1% (inactive)
21 | Cc1cc(Nc2ccncc2)n2nc(C)c(-c3ccccc3Cl)c2n1 | 103% (inactive)
22 | CC(C)N=c1cc2n(-c3ccc(Cl)cc3)c3ccccc3nc-2cc1Nc1ccc(Cl)cc1 | 105% (inactive)
23 | Nc1ncnc2c1ncn2C[C@@H](O)[C@@H](O)C(=O)O | 134% (inactive)
24 | O=C(CN1CCOCC1)Nc1ccc2ncnc(Nc3ccc(OCc4cccc(F)c4)c(Cl)c3)c2c1 | 79.4% (inactive)
25 | Cc1cc(Cl)ccc1NC(=O)CCc1ccc(S(=O)(=O)NCC(C)C)cc1 | 91.1% (inactive)
26 | Clc1ccc(CN2CCN(C3=NCCN3)CC2)cc1Cl | 122% (inactive)
27 | O=C(Nc1c(O)cccc1-c1nc2c(C(=O)O)cccc2o1)c1cc(-c2ccccc2)on1 | 113% (inactive)
28 | CO[C@@H](C(=O)N1Cc2[nH]nc(NC(=O)c3ccc(N4CCN(C)CC4)cc3)c2C1)c1ccccc1 | 157% (inactive)
29 | CC(C)(C)OC(=O)N1CCC(Cn2nc(-c3cnc4ccccc4c3)c3c(N)ncnc32)CC1 | 99.2% (inactive)
30 | CCC(=O)Nc1ccccc1C(=O)Nc1ccccn1 | 62.5% (inactive)
31 | CCc1ccc(C(NCc2nc(N)nc(N(C)C)n2)C(C)C)cc1 (stereo not drawn) | 49.1% (inactive)
32 | CCN(CC)S(=O)(=O)c1ccc(C(=O)Nc2cc(C)nn2-c2nc(C)c(C)c(=O)[nH]2)cc1 | 63% (inactive)
33 | Nc1ncc(Br)cc1-c1nc2cc(Cl)cnc2[nH]1 | 105% (inactive)
34 | O=S(=O)(c1ccc(Cl)cc1)N1CCN(C(=S)NCc2ccco2)CC1 | 151% (inactive)
35 | CCNC(=O)C(C)Nc1nc(-c2cccnc2)nc2sc(C)c(C)c12 (stereo not drawn) | 90.4% (inactive)
36 | O=C(C1CCCCC1)N1CC(=O)N2CCc3ccccc3C2C1 (stereo not drawn) | 92.7% (inactive)
37 | CC(C(=O)Nc1ccc2oc(-c3ccncc3)nc2c1)c1ccccc1 (stereo not drawn) | 77% (inactive)
38 | Nc1ncnc2c1ncn2[C@@H]1O[C@H](COS(=O)(=O)NC(=O)c2ccccc2O)[C@@H](O)[C@H]1O | 60.6% (inactive)

Reference: the supplement of paper PMC5940239
